# Compound activity deposited in PubChem BioAssay by several laboratories.
# tim23-1 inh – growth inhibitors of tim23-1 mutant yeast; S. cerevisiae tim23-1 growth, BacTiter-Glo luminescence, 24 h; inhibition, % at 20 µM; 330,000 tested, 1.3% active;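 active = growth inhibition of the mutant yeast at or above 50%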;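 also: temperature-sensitive mutant grown at 25 °C; plate controls were DMSO-treated mutant yeast for no effect and medium wells lacking yeast for full effect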
# tim10-1 inh – tim10-1 yeast growth inhibition; inhibition, % at 20 µM; 330,000 tested, 2.2% active; AID 463190; S. cerevisiae tim10-1 ts strain growth, BacTiter-Glo, 24 h;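 active = inhibition of at least 40%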;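 also: mutant grown at 25 °C; 0% = DMSO wells with yeast and 100% = wells holding no yeast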
# TIM10 inh – inhibits growth of TIM10 yeast strain | S. cerevisiae TIM10 strain growth, BacTiter-Glo luminescence, 24 h | inhibition, % at 10 µM | 330,000 tested, 1.4% active;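 active = inhibition of 40% or more at the single tested concentration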;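 also: wild-type TIM10 isogenic control strain grown at permissive 25 °C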
# PfHsp90 yeast 2 – reduces growth (ATP signal) of yeast expressing P. falciparum Hsp90; S. cerevisiae expressing PfHsp90, BacTiter-Glo ATP, 48 h; yeast lacking PDR1 and PDR3 efflux regulators; inhibition, % at 9.4 µM; 310,000 tested, 0.32% active; AID 504621;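 active = every replicate shows inhibition above about 80%, whatever the replicate mean, limit read from the data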;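 also: 0% = DMSO neutral controls and 100% = 20 µM radicicol positive controls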
# NLRP3 yeast inh – blocks the NALP3 inflammasome reconstituted in yeast; AID 2825; Yeast reconstituted NLRP3/ASC/caspase-1, beta-gal luminescence, 24 h; inhibition, % at 10 µM; 330,000 tested, 0.39% active;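 active = inhibition of 50% or more; inactive = inhibition below 50%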;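 also: plate controls were induced DMSO wells for no effect and uninduced yeast grown without galactose for full effect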
# tim23-1 conf – confirmation of tim23-1 mutant yeast growth inhibitors; AID 463218; S. cerevisiae tim23-1 growth, BacTiter-Glo luminescence, 24 h; inhibition, % at 20 µM; 4,400 tested, 83% active; shares compounds with tim23-1 inh;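 active = inhibition above about 39% in either of two replicate wells at 20 µM, limit read from the data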;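 also: temperature-sensitive tim23-1 mutant grown at 25 °C; 0% = DMSO wells with yeast and 100% = medium wells without yeast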
# * marks the source's active call; other numbers are inactive results; nt = no result shown. A selection: hits, their analogues and other compounds. The true share with any hit is near 3.7%.
SMILES,tim23-1 inh,tim10-1 inh,TIM10 inh,PfHsp90 yeast 2,NLRP3 yeast inh,tim23-1 conf
Cc1cccc(NC(=S)NC(=O)c2ccco2)c1C,55.8*,31.2,24.9,0.5,11.8,17.4
CCc1sc(C(=O)Nc2ccc3c(c2)OCO3)cc1C,54.5*,-17.2,4.0,-7.6,30.1,46.3*
O=C(NN=C1c2ccccc2-c2ccccc21)c1ccccc1,50.4*,18.6,34.1,-30.5,-3.0,65.8*
C#CCn1c(O)c(N=NC(=O)CNC(=O)c2cccnc2)c2ccccc21,0.1,22.1,-6.4,-8.4,12.0,nt
CC(=O)CC(=O)Nc1ccc(Cl)cn1,24.9,14.3,11.7,9.1,12.5,nt
O=C(N/N=C/c1coc2ccccc2c1=O)c1cc(Br)c(O)c(Br)c1,39.8,-0.8,15.7,nt,13.0,nt
O=C1/C(=C/c2ccc(F)cc2)SC(=S)N1CC(=O)N1CCCCC1c1cccnc1 (stereo not drawn),29.9,-23.9,29.8,-4.5,-0.1,nt
O=C1c2ccccc2/C(=C\c2ccc3[nH]ccc3c2)N1c1ccccc1,63.0*,35.1,34.4,8.8,-14.0,52.6*
CC(C)NC1=C(Cl)C(=O)c2ccccc2C1=O,54.7*,35.9,19.1,-20.4,-19.5,45.5*
Cn1c(=O)c(C(=O)NCc2ccccc2)c(O)c2ccccc21,53.7*,-15.7,-1.5,3.9,21.7,26.5
Oc1ccc(-c2csc(Nc3ccccn3)n2)c(O)c1,72.5*,26.4,9.7,-25.9,9.1,53.9*
Cc1ccc(S(=O)(=O)N2CCN(C(=O)COC(=O)CNC(=O)c3ccccc3F)CC2)c(C)c1,nt,nt,nt,-2.1,nt,nt
COc1ccc(Nc2nc3ccc(OC)cc3s2)cc1,60.8*,26.2,35.8,-4.4,6.0,40.0*
COc1cccc(CN(C(=O)c2cccs2)C2CCS(=O)(=O)C2)c1 (stereo not drawn),6.0,-0.9,4.3,-23.9,-0.2,nt
O=C(Nc1ccc(-c2ccc(N3CCCCC3)nn2)cc1)c1ccco1,62.8*,26.7,30.1,nt,17.2,66.4*
CCCCS/C(N)=N/N=C/c1ccccc1O,58.1*,37.4,24.3,25.2,31.0,65.6*
Cc1ccc(S(=O)(=O)N2[C@@H](c3ccc(C(C)(C)C)cc3)C(C(=O)O)=CC[C@H]2c2ccc(Cl)c(Cl)c2)cc1,63.4*,-19.8,32.5,-24.6,15.1,-29.2
Cc1cc(C)c(N(C(=O)c2csnn2)C(C(=O)NC2CCCC2)c2ccncc2)c(C)c1 (stereo not drawn),-1.1,-20.2,11.4,8.8,28.7,nt
Cc1ccccc1NC(=S)NC(=O)/C=C/c1ccco1,55.4*,21.3,7.5,7.7,25.7,36.5
O=C(O)CCn1c(=O)oc2cc(S(=O)(=O)N3CCCC3)ccc21,-3.6,-22.3,4.5,-7.7,-5.1,nt
N#C/C(=C\c1ccc(OC(F)F)cc1)C(=O)N1CCCCC1,61.7*,32.8,25.1,-8.3,9.8,44.4*
CC(C)=CCc1cc(-c2oc3cc(O)cc(O)c3c(=O)c2O)ccc1O,51.3*,8.2,-34.0,nt,29.3,51.3*
Fc1ccc(-c2n[nH]c(=S)n2Cc2ccccc2)cc1,56.1*,15.9,36.4,-16.3,5.0,29.2
CCOC(=O)C1=NNC(C(=O)c2ccc(Cl)cc2)C1c1ccc(OC)cc1 (stereo not drawn),7.6,21.7,23.8,-15.3,4.1,nt
COc1cc(C[C@@H](CO)[C@H](CO)Cc2ccc(O)c(OC)c2)ccc1O,-0.2,5.2,-6.7,nt,21.2,nt
SMILES,tim23-1 inh,tim10-1 inh,TIM10 inh,PfHsp90 yeast 2,NLRP3 yeast inh,tim23-1 conf
Cc1[nH]c2c(Br)cccc2c1[C@H]1[C@@H](CC#N)C1(C)C,51.0*,34.4,33.1,-14.4,40.0,46.1*
CC(Sc1nnc(-c2ccc(OC(F)F)cc2)n1N)C(=O)NCC1CCCO1 (stereo not drawn),-1.5,-8.8,11.7,-7.2,3.4,nt
c1ccc(-c2nnc(-c3c[nH]c4ccccc34)nc2-c2ccccc2)cc1,29.1,24.5,17.7,-48.0,23.6,nt
COc1ccc(-c2ccnc3c(Br)c(C)nn23)cc1,50.5*,32.0,13.0,-7.1,24.5,53.4*
COc1ccc(CCNC(=O)C2(C)CCC(=O)N2Cc2ccc(C)cc2)cc1OC (stereo not drawn),-0.1,-2.8,22.5,33.7,25.4,nt
Cc1[nH]c(=O)[nH]c(=O)c1S(=O)(=O)Nc1cccc([N+](=O)[O-])c1C,7.7,-14.9,2.5,0.9,9.8,nt
CSCCC(NC(=O)COc1ccccc1)C(=O)N(C)Cc1ccc(SC)cc1 (stereo not drawn),9.4,-25.8,-29.7,-11.8,-0.8,nt
Cc1ccc2nc(-c3cccnc3)c(NC3CCCCC3)n2c1,31.2,27.8,21.7,0.0,11.8,nt
COc1ccc(-c2cc(-c3ccc(F)cc3)nc(N3CCN(C)CC3)n2)cc1,55.1*,28.5,31.0,9.7,34.1,57.5*
O=c1oc2cc(O)ccc2s1,-3.7,-8.1,-1.4,17.6,43.6,nt
COc1ccc(C2CC(=O)Oc3cc(OC)ccc32)cc1 (stereo not drawn),50.3*,20.8,14.4,-8.6,nt,23.5
O=C(Nc1ccc(Cl)cn1)c1ccccc1[N+](=O)[O-],-10.4,-2.1,17.8,-6.9,16.6,nt
O=C(NCc1nnc(SCc2ccc(F)cc2)n1-c1ccc(F)cc1)C12CC3CC(CC(C3)C1)C2,34.1,14.4,2.8,-3.9,10.2,nt
CC(C)c1nc2ccccn2c1NC1CCCCC1,5.6,10.6,3.8,34.1,19.9,nt
c1ccc(Nc2nc(-c3cccs3)cs2)nc1,56.5*,17.2,29.4,-13.3,7.1,33.6
CC1=NN(c2ccccc2)C(=O)/C1=C/c1ccc(Cl)cc1,41.6,23.6,25.4,-4.1,11.9,nt
Nc1nc(-c2cc(O)ccc2[N+](=O)[O-])cc(-c2ccccc2)c1[N+](=O)[O-],-3.4,-11.5,-23.7,-12.9,27.9,nt
C=CCOc1cccc(/C=C2\C(=O)N(Cc3ccc(C)cc3)C(C)=C2C(=O)OC)c1,24.8,36.1,30.9,-17.8,1.2,nt
CC1CCCCC1NC(=S)NC(=O)c1cccs1 (stereo not drawn),51.8*,24.7,38.7,-14.6,-12.1,53.9*
CCCCCC(=O)c1ccc(O)cc1O,53.7*,25.2,32.9,-34.3,10.6,47.2*
CC(C)CC(=O)NC(c1cccs1)c1ccc2cccnc2c1O (stereo not drawn),51.5*,33.5,-43.0,103.9*,16.8,64.8*
Cc1ccccc1NC(=O)c1cnn(-c2ccccc2)c1C,14.3,2.5,4.0,12.8,44.0,nt
CCOC(=O)c1c(S(=O)(=O)NCC(=O)Nc2cccc(C)c2)c(C)n(C)c1C,9.3,-5.2,2.2,15.7,5.3,nt
CCOC(=O)c1nnsc1NC(=O)Nc1ccc(OC)cc1,83.6*,-14.2,8.4,-6.4,21.3,1.9
O=C(/C=C/c1cccc([N+](=O)[O-])c1)NCCSCc1c(Cl)cccc1Cl,21.6,27.5,10.6,-1.4,32.5,nt
O=C(O)c1cn(-c2ccc(N3CCCC3)c(F)c2)c2c(F)c(F)c(F)cc2c1=O,53.1*,4.6,-0.3,105.8*,12.7,15.8
Cc1ccc(S(=O)(=O)N2[C@@H](c3ccc(C(C)(C)C)cc3)C(C(=O)O)=CC[C@H]2c2cccc(Cl)c2)cc1,53.0*,19.0,20.2,-6.5,-6.6,44.4*
